The results in this text go back to PubChem BioAssay (NCATS).

Records with an inconclusive call do not appear. Where a call stands in place of a potency, no number is given. Calls of active or inactive are those of the source. Calls come from the whole dose curve; as a rule, active = well fitted curve in the direction sought with a large enough effect; inconclusive = small, poorly fitted or top-dose-only effect, or another doubt; inactive = no such curve, though single readings can be large; an effect the other way counts as inactive or inconclusive.

Assay [1] has as its target Aldehyde dehydrogenase, mitochondrial (Homo sapiens) (UniProt P05091). Briefly: qHTS for Inhibitors of the Aldehyde Dehydrogenase Family (ALDH2) Primary screen (AID 2061308; note: nearly all actives have a fitted effect of over 55% in size). (In general: Quantitative high-throughput screening tests each substance at several concentrations.)
The target in assay [2] is Retinaldehyde dehydrogenase 3 (Homo sapiens) (UniProt P47895). The experiment in a line: qHTS for Inhibitors of the Aldehyde Dehydrogenase Family (ALDH1A3) Primary screen (AID 2061315).

`Cc1nc(CCN(C)c2ncnc3ccc(-c4ccc5c(c4)OCO5)cc23)cs1`: the Potency entry in assay [1] and in assay [2] was “inactive” each time.
`COC(=O)c1ccc(N2CCN(S(=O)(=O)c3ccc4c(c3)CC(=O)N4)CC2)cc1`: the Potency entry in assay [1] and in assay [2] was “inactive” in each case.
As to `C/C=C(\C)[C@@H]1C(C)=C[C@@H]2[C@H]([C@@H]1/C=C/C=C/C(=O)O)[C@@H](C)CC[C@@H]2O`, the Potency result in assay [1] and in assay [2] was “inactive” in each case.
With `O=C(Cc1ccccc1)Nc1nnc(-c2ccncc2)s1`, the Potency result in assay [1] and in assay [2] was “inactive” throughout.
On to `COc1ccc(-c2nnc3n2N=C(c2ccccc2OC)CS3)c(OC)c1`, for which the Potency entry in assay [1] and in assay [2] was “inactive” each time.
On to `O=C1CCCC2=C1C(c1ccncc1Br)N=C(Nc1nc3ccccc3o1)N2` (stereo not given), for which the Potency entry in assay [1] and in assay [2] was “inactive” in each case.
On to `CC(C)(C)OC(=O)Cc1nnc(-c2cc3ccccc3[nH]2)s1`, for which the Potency entry in assay [1] and in assay [2] was “inactive” throughout.
For the compound `c1csc(CCNc2ncnc3ccc(-c4ccc5c(c4)OCO5)cc23)c1`, the Potency result in assay [1] and in assay [2] was “inactive” each time.
With `NC(=O)c1ccc(-c2noc(-c3ccccc3F)n2)cc1`, the Potency entry in assay [1] and in assay [2] was “inactive” throughout.
Consider `O=C1c2ccccc2C(=O)N1Cc1ccncc1`, for which the Potency result in assay [1] and in assay [2] was “inactive” throughout.
Consider `Cc1ccc(OCCn2c(CCNC(=O)OC(C)(C)C)nc3ccccc32)cc1`, for which the Potency entry in assay [1] and in assay [2] was “inactive” throughout.
Take `COC1CC(O[C@H]2CC[C@]3(C)C4CC[C@]5(C)C(C6=CC(=O)OC6)=CCC56OC46CC[C@@H]3C2)OC(C)C1O[C@@H]1O[C@H](CO[C@@H]2O[C@H](CO)[C@@H](O)[C@H](O)[C@H]2O)[C@@H](O)[C@H](O)[C@H]1O` (stereo not given in full): the Potency entry in assay [1] and in assay [2] was “inactive” each time.
Turning to `C[C@@H]1C[C@@H](O)[C@@]23CO[C@@H](O)[C@@H]2CCC[C@@H]3[C@@]12C[C@@H](c1ccoc1)OC2=O`, the Potency result in assay [1] and in assay [2] was “inactive” in each case.
Turning to `CCOC(=O)C1CCN(C(=O)C2(NC(=O)Nc3ccccc3Cl)CCC2)CC1`, the Potency result in assay [1] and in assay [2] was “inactive” in each case.
For the compound `NC(=O)c1c(-c2ccccc2)no[n+]1[O-]`, the Potency result in assay [1] and in assay [2] was “inactive” each time.
`Cc1nc(NC2CCCCC2)c2nc(-c3ccccc3)n(CCN(C)C)c2n1`: the Potency result in assay [1] and in assay [2] was “inactive” each time.
Consider `O=C(Nc1ccc([S+](=O)([O-])Nc2nccs2)cc1)c1ncn[nH]1`, for which the Potency entry in assay [1] and in assay [2] was “inactive” each time.
As to `Fc1ccc(Nc2nc(-c3ccncc3Cl)nc3ccccc23)cc1F`, the Potency entry in assay [1] and in assay [2] was “inactive” in each case.
As to `CC(C)(O)C1Cc2c(ccc(C(=O)CCc3ccccc3)c2O)O1` (stereo not given), the Potency result in assay [1] and in assay [2] was “inactive” each time.
Take `Cc1cccc(C(=O)NC2CCN(C#N)CC2)c1`: the Potency entry in assay [1] and in assay [2] was “inactive” throughout.
In the case of `Cc1ccc(S(=O)(=O)Nc2cnccc2C(=O)Nc2ccc(-c3nc4ccccc4[nH]3)cc2)cc1`, the Potency entry in assay [1] and in assay [2] was “inactive” each time.
Take `O=[S+]1([O-])N=C(Oc2cccnc2)c2ccccc21`: the Potency entry in assay [1] and in assay [2] was “inactive” each time.
Turning to `Cc1nc(NCc2ccccc2)c2nc(-c3ccccc3)n(CCCN(C)C)c2n1`, the Potency entry in assay [1] and in assay [2] was “inactive” throughout.
Take `CNC(=O)c1cnn2c(C)cc(C)nc12`: the Potency entry in assay [1] and in assay [2] was “inactive” throughout.
`O=C(c1ccc2c(c1)ncn2-c1ccc(C(F)(F)F)cc1)N1CCCCC1`: the Potency result in assay [1] and in assay [2] was “inactive” throughout.
In the case of `Cc1ccc(OCCn2c(CCN[S+](=O)([O-])C3CCCCC3)nc3ccccc32)cc1`, the Potency result in assay [1] and in assay [2] was “inactive” each time.
Consider `Cc1cc2c(s1)c1c(C)nn(Cc3ccccc3F)c(=O)c1n2C`, for which the Potency result in assay [1] and in assay [2] was “inactive” throughout.
With `CS(=O)(=O)c1ccc(C(=O)OC(C(=O)NC2C3CC4CC(C3)CC2C4)c2ccccc2)cc1[N+](=O)[O-]` (stereo not given), the Potency result in assay [1] and in assay [2] was “inactive” throughout.
Take `CN(C(=O)c1cn2c(-c3ccc(C(F)(F)F)cc3)cnc2cn1)c1ccc(C#N)cc1`: the Potency result in assay [1] and in assay [2] was “inactive” each time.
With `Cc1ccc(NS(=O)(=O)c2cc3c(cc2C)OCC(=O)N3)cc1C`, the Potency entry in assay [1] and in assay [2] was “inactive” throughout.
For the compound `Cc1ccc(NS(=O)(=O)c2cc3c(cc2NCCO)NC(=O)CC3)cc1C`, the Potency entry in assay [1] and in assay [2] was “inactive” throughout.
Regarding `COc1ccc(NC(=O)c2[nH]c(C)c(C(C)=O)c2C)cc1S(=O)(=O)Nc1cccc(C#N)c1`, the Potency entry in assay [1] and in assay [2] was “inactive” in each case.
Regarding `N#Cc1cccc(S(=O)(=O)Nc2cnccc2C(=O)Nc2nc(-c3ccccc3)cs2)c1`, the Potency entry in assay [1] and in assay [2] was “inactive” in each case.
Regarding `O=S(=O)(Nc1nccs1)c1ccc(NCc2cccc(Cl)c2Cl)cc1`, the Potency entry in assay [1] and in assay [2] was “inactive” throughout.
For the compound `COc1cccc(CNc2ccc(S(=O)(=O)Nc3nccs3)cc2)c1`, the Potency entry in assay [1] and in assay [2] was “inactive” in each case.
With `COc1ccc(C(=O)Nc2ccc(-c3nc4ccccc4[nH]3)cc2)cc1Br`, the Potency entry in assay [1] and in assay [2] was “inactive” in each case.
Regarding `N#Cc1cnc(NS(=O)(=O)c2ccc(NC(=O)Cc3ccc(F)c(Cl)c3)cc2)s1`, the Potency result in assay [1] and in assay [2] was “inactive” throughout.
As to `Cc1ccc(-c2ccc(=O)n(CC(=O)N(C)C(C)c3cccs3)n2)cc1` (stereo not given), the Potency result in assay [1] and in assay [2] was “inactive” each time.
Turning to `Clc1ccc(CSc2nc3ncc(Br)cc3[nH]2)cc1Cl`, the Potency entry in assay [1] and in assay [2] was “inactive” in each case.
As for `Cc1ccc(S(=O)(=O)Nc2cccc(C(=O)Nc3nc(-c4ccccc4)cs3)c2)cc1`, the Potency entry in assay [1] and in assay [2] was “inactive” in each case.
